Compound activity deposited in PubChem by National Center for Advancing Translational Sciences (NCATS).
Hits are enriched below; roughly 2.4% of the tested compounds scored in any of these assays.
POLI inh – qHTS for Inhibitors of Polymerase Iota. DNA polymerase iota (Homo sapiens), Q9UNA4. Pol iota fluorescent replication assay, 10 min. Potency, µM (doses to about 115 µM), for the others: top-dose activity, negative = inhibition, most hits filed as inhibitors. 390,000 tested, 1% active. AID 588590, 2011; also: potency is read from the fitted curve at half-maximal effect
Target sequence (Q9UNA4 whole entry, looked up): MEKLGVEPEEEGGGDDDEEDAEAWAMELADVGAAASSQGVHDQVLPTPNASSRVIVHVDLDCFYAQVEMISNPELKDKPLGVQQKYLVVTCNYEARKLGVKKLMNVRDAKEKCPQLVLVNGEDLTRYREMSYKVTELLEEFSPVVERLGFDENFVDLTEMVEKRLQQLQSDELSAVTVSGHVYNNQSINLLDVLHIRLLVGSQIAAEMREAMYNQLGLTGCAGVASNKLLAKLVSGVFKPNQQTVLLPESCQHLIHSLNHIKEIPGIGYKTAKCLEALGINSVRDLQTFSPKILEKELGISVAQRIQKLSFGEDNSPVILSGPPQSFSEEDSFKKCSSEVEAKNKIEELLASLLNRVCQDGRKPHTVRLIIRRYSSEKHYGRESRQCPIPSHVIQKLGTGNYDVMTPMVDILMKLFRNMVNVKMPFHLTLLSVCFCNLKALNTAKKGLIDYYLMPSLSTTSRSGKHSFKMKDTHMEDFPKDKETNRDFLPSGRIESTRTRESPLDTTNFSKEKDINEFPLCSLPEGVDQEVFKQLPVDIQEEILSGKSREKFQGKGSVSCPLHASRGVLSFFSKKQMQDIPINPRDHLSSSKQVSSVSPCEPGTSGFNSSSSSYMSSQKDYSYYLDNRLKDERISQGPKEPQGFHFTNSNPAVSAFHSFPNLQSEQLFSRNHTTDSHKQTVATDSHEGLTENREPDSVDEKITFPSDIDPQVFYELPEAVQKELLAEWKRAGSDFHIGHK
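Pol iota at 10 nM preincubated 15 min with compounds at room temperature; reaction started with fluorescent substrate, 50 nM final. Fluorescence read kinetically at 0 and 10 min; buffer-only wells as negative control.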
Pol beta inh – qHTS Assay for Inhibitors of DNA Polymerase Beta | Pol beta primer extension/strand displacement, fluorescence kinetic | 340,000 tested, 1.3% active | Potency, µM (titrated, usually from 114 µM), inactives show top-dose activity change, negative = inhibition, actives largely listed as inhibitors | P06746; also: potency is read from the fitted curve at half-maximal effect; % is scaled to controls: 0 for no effect and ±100 for the full control effect
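Curves were derived by four-parameter Hill fits of normalized qHTS data. The kinetic fluorescent primer-extension read was taken at 0 and 10 min after 50 nM substrate, following a 15 min room-temperature preincubation of 10 nM enzyme with compounds.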
Pol kappa inh-1 – qHTS for Inhibitors of Polymerase Kappa | DNA polymerase kappa (Homo sapiens), Q9UBT6 | purified Pol kappa, fluorescent DNA synthesis assay, 10 min | Potency, µM (highest dose often 107 µM), for the others: top-dose activity, negative = inhibition, hits mostly inhibitors | 400,000 tested, 0.53% active | AID 588579, 2011; also: potency is read from the fitted curve at half-maximal effect; % is scaled to controls: 0 for no effect and ±100 for the full control effect
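Kinetic fluorescence readout at 0 and 10 min followed reaction start with substrate at 50 nM final. Beforehand, enzyme (10 nM Pol kappa) stood 15 min with compound at room temperature; buffer-only wells were negative controls.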
Pol eta inh-1 – qHTS for Inhibitors of Polymerase Eta. 390,000 tested, 1.2% active. Potency, µM (highest dose often 114 µM), inactives show at the top dose activity change, negative = inhibition, most hits filed as inhibitors. AID 588591, 2011. DNA polymerase eta (Homo sapiens), Q9Y253. recombinant Pol eta, fluorescent DNA replication assay; also: potency is read from the fitted curve at half-maximal effect; % is scaled to controls: 0 for no effect and ±100 for the full control effect
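Pol eta (10 nM) was preincubated with compounds for 15 min at room temperature, after which fluorescent replication substrate (50 nM final) was added to start the reaction. Fluorescence was read kinetically at 0 and 10 min.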
KAT2A inh – qHTS Assay for Inhibitors of GCN5L2. GCN5L2 HAT assay, ThioGlo1 CoA-SH fluorescence. Potency, µM (highest dose often 58.9 µM), without a hit: at the highest dose activity change, negative = inhibition, usual class: inhibitors. 390,000 tested, 0.21% active; also: potency is read from the fitted curve at half-maximal effect; % is scaled to controls: 0 for no effect and ±100 for the full control effect
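Free CoA generated was detected with ThioGlo1 (50uM) fluorescence at Ex340nm/Em540nm, read immediately and after 20 min at room temperature. Enzyme, 20 nM in HEPES pH 7.5 buffer, saw compounds 15 min before adding 75uM H3(1-25) peptide and 70uM acetyl-CoA.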
GLS inh – qHTS for Inhibitors of Glutaminase (GLS); Glutaminase kidney isoform, mitochondrial (Homo sapiens), O94925; GLS enzymatic activity, qHTS titration; Potency, µM (series often up to 45.5 µM), for inactives: at the highest dose activity change, negative = inhibition, usual class: inhibitors; 410,000 tested, 0.21% active; also: potency is read from the fitted curve at half-maximal effect; % is scaled to controls: 0 for no effect and ±100 for the full control effect
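Glutamate formation by hKGA was monitored fluorometrically using coupled glutamate oxidase, HRP and Amplex Red. Substrate was added as 1 mM L-glutamine solution; incubation was 30 min at RT after an initial read.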
GALK confirm – Confirmation Assay for Inhibitors of Human Galactokinase (GALK). purified GALK, Kinase-Glo ATP depletion luminescence. 150 tested, 70% active. Potency, µM (titrated, usually from 115 µM), without a hit: top-dose activity, negative = inhibition, usual class: inhibitors. shares compounds with Pol eta inh-1
Redox cycling – Confirmatory Assay for Inhibitors of Human Galactokinase (GALK): Phenol-HRP redox assay counterscreen | shares compounds with Pol eta inh-1 | Phenol red-HRP H2O2 redox cycling, absorbance 600 nm | Potency, µM (highest dose often 115 µM), inactives show at the top dose activity change, negative = H2O2 signal, actives largely listed as inhibitors | 150 tested, 40% active | AID 2035, 2009
HEK293 tox – Secondary Assay for Inhibitors of Human Galactokinase (GALK): HEK-293 Cell Viability Assay; AID 2547, 2010; shares compounds with Pol eta inh-1; HEK-293 viability, ATP luminescence (CellTiter-Glo), 24/48 h; 170 tested, 10% active; Potency, µM (doses to about 46.1 µM), for inactives: at the top dose activity change, negative = cytotoxicity, actives largely listed as inhibitors; also: potency is read from the fitted curve at half-maximal effect; % is scaled to controls: 0 for no effect and ±100 for the full control effect
Pol kappa inh-2 – qHTS for Inhibitors of Polymerase Kappa: Confirmatory Assay for Cherry-picked Compounds. shares compounds with Pol eta inh-1. purified Pol-kappa, fluorescent strand-displacement substrate. AID 720501, 2013. Potency, µM, most hits filed as inhibitors. 920 tested, 76% active; also: potency is read from the fitted curve at half-maximal effect
Pol eta inh-2 – qHTS for Inhibitors of Polymerase Eta: Confirmatory Assay for Cherry-picked Compounds; shares compounds with Pol eta inh-1; Pol eta primer extension, TAMRA/BHQ fluorescence, 10 min; Potency, µM, usual class: inhibitors; 2,600 tested, 64% active; AID 720502, 2013; also: potency is read from the fitted curve at half-maximal effect
An asterisk follows results filed as active; ? = inconclusive; · = no result given; ! = not active in a repeat; [ ] = another dose, or the depositor's remark. Calls follow the shape of the dose curve; as a rule, active = well fitted curve in the direction sought with a large enough effect; inconclusive = small, poorly fitted or top-dose-only effect, or another doubt; inactive = no such curve, though single readings can be large; an effect the other way counts as inactive or inconclusive.

SMILES	POLI inh	Pol beta inh	Pol kappa inh-1	Pol eta inh-1	KAT2A inh	GLS inh	Pol eta inh-2	others
COc1ccc(Br)cc1[C@@H]1Nc2ccc(C(=O)O)cc2[C@@H]2C=CC[C@@H]21	25µM*	-22%	35µM*	79µM*	1%	?	30*
OCc1cn(Cc2ccc(O)c3ncccc23)cn1	·	·	·	·	-3%	·	·
Cc1cc(I)ccc1Nc1nc(NCCN2CCOCC2)nc(N2CCOCC2)n1	8%	·	-13%	·	·	·	·
CS(=O)(=O)C1=NN2C(=N)/C(=C\c3ccc(OC(=O)c4ccco4)cc3)C(=O)N=C2S1	2%	?	-19%	-3%	-12%	3%	·
CC(=O)N1CCc2c(sc(NC(=O)C3COc4ccccc4O3)c2C(N)=O)C1 (stereo not given)	23%	19%	-12%	22µM*	-33%	10%	48*
C[C@@H](CO)[C@H](/C=C/c1ccccc1)CCO[Si](c1ccccc1)(c1ccccc1)C(C)(C)C	-15%	·	1%	·	·	·	·
COc1ccccc1Nc1nnc(C)c(=O)[nH]1	15%	30%	-2%	2%	0%	-8%	·
Cc1cc(C)cc(OCc2cc(=O)n3c(-c4ccccc4)csc3n2)c1	?	13µM*	?	?	-22%	-12%	?	Pol kappa inh-2=?
CC1=C(C(=O)Nc2c(C)cc(C)cc2C)C2(CCN(C(C)C)CC2)OC1=O	1%	13%	2%	-4%	2%	-7%	·
CC(=O)N=c1c(C#N)cc2c(=O)n3cccc(C)c3nc2n1Cc1ccco1	40µM*	?	-22%	32µM*	-1%	-3%	?
CC1CCCN(C(=O)c2ccc(CSc3nc4ccncc4n3Cc3ccccc3)cc2)C1 (stereo not given)	-2%	2%	-10%	-6%	-4%	-2%	·
Cc1oc2cc3oc(=O)c(CC(=O)NCc4ccccc4)c(C)c3cc2c1C	18%	8%	1%	-15%	-4%	-8%	·
CC(=O)C1=C(C)OC2(O)c3ccccc3C(=O)C12O (stereo not given)	1µM*	9%	-10%	79µM*	-3%	13%	?
O=C1C=CC(=O)N1CCCCCCCCCCN1C(=O)C=CC1=O	?	·	-27%	35µM*	·	-23%	·	Pol kappa inh-2=?
Cc1cc(NC(=O)CSc2nc(-c3cccnc3)ccc2C#N)no1	2%	17%	-6%	5%	-6%	-26%	·
COc1ccc2occ(CC(=O)Nc3ccc(S(=O)(=O)Nc4nccc(C)n4)cc3)c2c1	?	?	?	79µM*	-4%	6%	?	Pol kappa inh-2=47*
COc1ccc2c(c1OC)C(=O)OC2Nc1nc(-c2cc3cc(Br)ccc3oc2=O)cs1 (stereo not given)	?	?	-20%	-10%	-13%	-13%	?
Cc1ccc(-c2nc(S(=O)(=O)c3ccc(C)cc3)c(N3CCCCC3)o2)cc1	-3%	-2%	-18%	-6%	-6%	3%	·
COCCN1C(=O)C(CC(=O)Nc2ccc(C(=O)O)cc2)SC1=Nc1ccccc1 (stereo not given)	30%	-2%	-17%	-22%	0%	2%	·
Cc1cc(/C=C2/C(=N)N3C(c4ccccc4)=CSC3=NC2=O)c(C)n1-c1ccc(Cl)cc1	39%	·	-3%	-4%	·	-21%	·
CN1CCc2c(sc3nc(SCC(=O)NCc4ccco4)n(-c4ccccc4)c(=O)c23)C1	-17%	-1%	0%	-31%	-14%	?	·
Cc1ccc(-c2cnc(NCc3c(F)cccc3Cl)n2C)cc1	-5%	-4%	3%	-17%	-9%	3%	·
O=C(Cn1c(=O)n(Cc2ccc(C(=O)NCc3ccc4c(c3)OCO4)cc2)c(=O)c2ccccc21)Nc1ccc(F)cc1F	?	10µM*	-4%	79µM*	-9%	-8%	·	Pol kappa inh-2=?
CCN(CC)S(=O)(=O)c1ccc(NC(=O)Cc2cccs2)cc1	?	28µM*	-27%	56µM*	-15%	10%	?
O=C(O)c1cccc(-n2cccc2/C=C2/NC(=O)N(Cc3ccccc3F)C2=O)c1	32µM*	10µM*	?	20µM*	-9%	-2%	?
CC(=O)SCC(CC(=O)c1ccc(C)cc1)C(=O)O (stereo not given)	·	·	·	·	·	2%	·
CC(C)c1ccc(Cn2cnc3c(cnn3C(C)(C)C)c2=O)cc1	-7%	·	0%	·	·	·	·
Cc1ccc(OCc2ccoc2C(=O)O)cc1C	?	18µM*	?	7.1µM*	-9%	18µM*	?
CC1=NN(c2ccccc2)C(=O)/C1=C/c1c(O)n(-c2ccc(F)c(Cl)c2)[nH]c1=O	-28%	?	?	28µM*	?	?	·	GALK confirm=30µM*;Redox cycling=5%;HEK293 tox=12%
Cc1ccc(CNC(=O)C(CC(C)C)N2Cc3ccccc3C2=O)cc1 (stereo not given)	4%	15%	2%	-19%	-3%	9%	·
